# From PubChem BioAssay (NCATS)
# Inconclusive results are not listed. A call without a number means that no potency is given here. Calls of active or inactive are those of the source. The call rests on the fitted dose curve; in most records, active means well fitted inhibition curve with a large enough effect; inconclusive means small, poorly fitted or top-dose-only effect, or effect the other way; inactive means flat fitted curve, though single readings scatter.
# Target: ATP-dependent 6-phosphofructokinase (Trypanosoma brucei brucei) (UniProt O15648)
# Test: qHTS Assay to Find Inhibitors of T. brucei phosphofructokinase: hit validation (AID 492961);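 further: luminescence reports ADP formed as PFK phosphorylates fructose-6-phosphate with ATP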
# Details: T. brucei PFK, ADP-Glo luminescence; series mostly up to 51.4 µM
# How it was run: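 PFK 1.25 nM, F6P 0.5 mM, ATP 0.1 mM, MgCl2 5 mM, 0.1 M TEA pH 8.0, Tween20 0.01%, BSA 0.1%; 45 min RT. ADP-Glo two-step detection, luminescence. qHTS titration; curve fitting with curve-class categorization.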
# ATP-dependent 6-phosphofructokinase (Trypanosoma brucei brucei), sequence (O15648 whole entry, looked up): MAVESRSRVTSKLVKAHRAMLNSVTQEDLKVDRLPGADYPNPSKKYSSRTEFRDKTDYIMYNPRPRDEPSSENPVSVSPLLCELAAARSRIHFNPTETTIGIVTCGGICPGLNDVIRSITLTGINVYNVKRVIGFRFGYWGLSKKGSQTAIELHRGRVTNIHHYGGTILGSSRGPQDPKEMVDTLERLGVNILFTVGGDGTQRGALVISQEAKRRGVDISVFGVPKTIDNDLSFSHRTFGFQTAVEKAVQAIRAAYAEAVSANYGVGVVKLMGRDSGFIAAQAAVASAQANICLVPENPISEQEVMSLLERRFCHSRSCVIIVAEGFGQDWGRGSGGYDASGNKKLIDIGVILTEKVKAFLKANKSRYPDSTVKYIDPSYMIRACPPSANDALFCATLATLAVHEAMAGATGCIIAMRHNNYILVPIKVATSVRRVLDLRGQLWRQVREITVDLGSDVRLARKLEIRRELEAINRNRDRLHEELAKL
row,SMILES,Potency
1,NC(=O)c1ccccc1O,inactive
2,CCN(CC)CCOC(=O)C1(c2ccccc2)CCCC1,inactive
3,CC(=O)Nc1ccc(CC(=O)O)cc1,inactive
4,Cc1cc(-c2ccccc2)nnc1NCCN1CCOCC1,inactive
5,CCOc1ccccc1OCCN[C@H](C)Cc1ccc(OC)c(S(N)(=O)=O)c1,inactive
6,CN1CCN(CCC(=O)N2c3ccccc3Sc3ccc(C(F)(F)F)cc32)CC1,inactive
7,Cc1c[nH]c2ccccc12,inactive
8,O=S(c1cc(Cl)cc(Cl)c1O)c1cc(Cl)cc(Cl)c1O,inactive
9,CN(C)CCC[C@@]1(c2ccc(F)cc2)OCc2cc(C#N)ccc21,inactive
10,CCc1oc2ccccc2c1C(=O)c1cc(I)c(O)c(I)c1,inactive
11,NCCNc1cccc2ccccc12,inactive
12,C[N+]1(CC2COC(c3ccccc3)(C3CCCCC3)O2)CCCCC1 (configuration not stated),inactive
13,Cc1ccc(S(=O)(=O)NC(=O)NC2CCCC2)cc1,inactive
14,O=C(O)Cc1csc(-c2ccc(Cl)cc2)n1,inactive
15,c1ccc(-c2nc[nH]c2-c2ccccc2)cc1,inactive
16,CC(C)NCC(O)c1ccc2ccccc2c1 (configuration not stated),inactive
17,CCCCC(CC)COC(=O)/C=C/c1ccc(OC)cc1 (configuration not stated),inactive
18,CN(CCCN1c2ccccc2CCc2ccccc21)CC(=O)c1ccc(Cl)cc1,inactive
19,COc1cc(C(=O)NCc2ccc(OCCN(C)C)cc2)cc(OC)c1OC,inactive

row,SMILES,Potency
1,NC(=O)C1(N2CCCCC2)CCN(CCCC(=O)c2ccc(F)cc2)CC1,inactive
2,Oc1c(Cl)cc(Cl)c(Cl)c1Cc1c(O)c(Cl)cc(Cl)c1Cl,inactive
3,COP(=O)(OC)OC(c1ccc(Cl)cc1)P(=O)(OC)OC (configuration not stated),inactive
4,Cc1ncc(CO)c(C=O)c1O,inactive
5,O=C(NC1CCN(CCc2c[nH]c3ccccc23)CC1)c1ccccc1,inactive
6,COc1ccc2c(c1)c1c3n2CCN(C)C3=NCC1,inactive
7,CC1=C(C(=O)O)N2C(=O)[C@@H](NC(=O)[C@H](N)c3ccccc3)[C@H]2SC1,inactive
8,CN1CCN(c2c(F)cc3c(=O)c(C(=O)O)cn4c3c2SCC4)CC1,inactive
9,COc1ccc(CN(CCN(C)C)c2ncccn2)cc1,inactive
10,CCOC(=O)c1ccc(N)cc1,inactive
11,CC(=O)O[C@H]1C[C@@H]2CC[C@@H]3[C@H](CC[C@@]4(C)[C@H]3C[C@H]([N+]3(C)CCCCC3)[C@@H]4OC(C)=O)[C@@]2(C)C[C@@H]1N1CCCCC1,inactive
12,CCCCCCCCCCCCCCCC(=O)O,inactive
13,O=C(Oc1cccc2cccnc12)c1ccccc1,inactive
14,Nc1ccc(C(=O)NCC(=O)O)cc1,inactive
15,CCCc1ncc(C[n+]2ccccc2C)c(N)n1,inactive
16,CCCCCCCCCCCCOCCOCCOCCOCCOCCOCCOCCOCCOCCO,inactive
17,COc1cc(C)nc(-n2nc(C)cc2OC)n1,inactive
18,CNCCc1ccccn1,inactive
